{"source": "PubChem BioAssay (NCI)", "note": "About 83,000 compounds went through this panel and 20% of them were active in at least one assay; those are over-represented in the sample as a whole.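 96-well plates, one dose, 48 hours. Percent growth reported; active if below 10.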 The source made the active and inactive calls.", "data": [{"test_system": "MALME-3M melanoma", "experiment": "NCI-60 one-dose screen, 48 h (100 = growth as untreated, 0 = no growth, -100 = all killed)", "settings": "10 µM unless noted", "values": [{"smiles": "COc1cc2c(cc1-c1c(C)noc1C)ncc1nc(C3CCOCC3)n([C@@H](C)COC(F)F)c12", "growth": "66.3% (inactive)"}, {"smiles": "Cc1[nH]c(-c2cc(N)ccc2Cl)c2c1C(=O)CCCC2", "growth": "32.4% (inactive)"}, {"smiles": "O=S(=O)(Nc1ccc(Br)c(Cl)c1)c1ccc(-c2cnc(C3CC3)o2)cc1", "growth": "30.9% (inactive)"}, {"smiles": "C=CC(=O)Nc1cccc(-c2nc(SC)nc(NCCN3CCOCC3)c2C#N)c1", "growth": "89.6% (inactive)"}]}, {"test_system": "MDA-MB-231 breast", "experiment": "NCI-60 one-dose screen, 48 h (100 = growth as untreated, 0 = no growth, -100 = all killed)", "settings": "10 µM unless noted", "values": [{"smiles": "Cc1ccc(-c2onc3c(=O)[nH]nc(-c4ccccc4)c23)cc1", "growth": "34.9% (inactive)"}, {"smiles": "O=C1CSC(=S)N1CCc1ccc(O)cc1", "growth": "91.3% (inactive)"}, {"smiles": "CNC(=O)c1cc(Oc2ccc(NC(=O)Nc3ccc(Cl)c(OC(F)(F)F)c3)c(F)c2)ccn1", "growth": "35.3% (inactive)"}, {"smiles": "N#C/C(=C\\c1ccc(-c2ccc(Cl)c(Cl)c2)o1)c1nc(-c2ccco2)cs1", "growth": "84.1% (inactive)"}, {"smiles": "O=S(=O)(Nc1ccc(OC(F)F)cc1)c1ccc(-c2cnc(C3CC3)o2)cc1", "growth": "70.2% (inactive)"}, {"smiles": "O=C1Nc2cc(-c3ccc(O)cc3)ccc2/C1=C/c1ccc[nH]1", "growth": "13.2% (inactive)"}, {"smiles": "CON1C(=O)CC[C@]2(C)[C@H]3CC[C@@H]4C([C@@]5(C)CCC(=O)O5)CC[C@@]4(C)[C@]3(C)CC[C@H]2C1(C)C", "note": "(some centres undefined)", "growth": "96.5% (inactive)"}, {"smiles": "Cn1cc(C(=O)c2nc(-c3c[nH]c4ccc(Br)cc34)no2)c2cc(F)ccc21", "growth": "89% (inactive)"}, {"smiles": "COc1ccc(-n2nc(C)c3c(Nc4ccc(NC(=O)Nc5cccc(C(F)(F)F)c5)cc4)ncnc32)cc1", "growth": "-18.7% (active)"}, {"smiles": "CC(C)C1=C[C@@]23CC[C@@H]4[C@](C)(CCC[C@@]4(C)C(=O)N4CCCNCC4)[C@H]2C[C@@H]1[C@H]1C(=O)CCC(=O)[C@H]13", "growth": "109% (inactive)"}]}]}
